Dicer processing = human Dicer pre-microRNA cleavage inhibition; Q9UPY3; cat-ELCCA pre-miR-21 Dicer processing, chemiluminescence; stronger effect = higher value; z-score at 25 µM; 47,000 tested, 6% active; AID 1347074; in the data active = z-score above about 3, passing the limit was not always enough;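 note: plate controls were vehicle for no effect and no enzyme for full effect; higher signal means more uncleaved substrate so more Dicer inhibition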
Active calls of the source: *. The full list was thinned out, with hits kept by preference.

SMILES | Dicer processing
Cc1ccc(-c2cc3ncc(C(=O)c4cc(C)ccc4O)cn3n2)cc1 | -0.53
CN(C)/C=C1\N=C(c2cccnc2Oc2ccc(Cl)cc2)OC1=O | 19*
Fc1c(F)c(Oc2ccccc2)c(F)c(F)c1Oc1ccccc1 | 0.05
O=c1c(N2CCCCC2)c(N2CCCCC2)c1=O | 7.3*
C/S(=N\S(=O)(=O)c1ccccc1)c1ncc(Cl)cc1C(F)(F)F (configuration not stated) | -0.84
Cc1cc(Cl)ccc1NCN1C(=O)CCC1=O | 5.2*
COC(=O)C1=C(C)NC2=C(C(=O)CC(c3cccs3)C2)C1c1ccc2c(c1)OCO2 (configuration not stated) | 0.71
N#Cc1nc(COc2ccc(Br)cc2)oc1NCCc1ccccc1 | 2.8
Cc1cc(C)n2nc(C)c(-c3ccc(Cl)cc3)c2n1 | 1.9
Cc1ccc(/C=N/Nc2ncnc3sc(-c4ccccc4)cc23)o1 | 3.8*
Cc1cc(Oc2nc3c(c(=O)n(C)c(=O)n3C)n2C)cc(C)c1Cl | 3.8*
Cc1n(CC(O)COc2cccc(Cl)c2)c2ccccc2[n+]1C (configuration not stated) | -1.3
CCOC(=O)C1C(=O)C=C(c2cccs2)CC1c1ccc(OC)c(OC)c1Cl (configuration not stated) | 0.68
CCOc1ccc2c(c1)C(C)=CC(C)(C)N2S(=O)(=O)c1ccc(Cl)cc1 | 0.79
Oc1ccccc1-c1nc2ccccc2o1 | -0.43
CCOC(=O)c1sc2sc(-c3ccn[nH]3)c(C)c2c1C | -0.4
NC(=O)C1CCN(C(=O)N2c3ccccc3Sc3ccccc32)CC1 | 2.2
Cc1cc([N+](=O)[O-])cnc1Sc1ccc(Cl)cc1 | -0.68
Cc1ccc(N2C(=O)C3ON(c4ccccc4)C(c4cccnc4)C3C2=O)cc1 (configuration not stated) | -0.52
O=C(c1cccs1)N1N=C2c3ccccc3CCC2C1c1ccccc1Cl (configuration not stated) | -1
COc1ccc(-c2nnc(Nc3cccc(O)c3)c3ccccc23)cc1 | 3.9*
O=C(Nc1cccc(Cl)c1)N1CCN(c2nsc3ccccc23)CC1 | -0.99
Cc1c([N+](=O)[O-])c(/C=C/N(C)C)nn1C | 1.3
O=C(CSC(=S)NNc1ccccc1)c1ccc(Cl)cc1 | 3.1*
CC12C=CC(O1)C1C(=O)N(c3ccc(N4CCOCC4)cc3)C(=O)C12 (configuration not stated) | -0.66
SMILES | Dicer processing
CCOC(=O)N1CCN(c2ncc3c(n2)CC(c2ccc(OC)c(OC)c2)CC3=O)CC1 (configuration not stated) | 3.5*
Cc1cc(=O)[nH]c(NCc2ccccc2)n1 | -0.6
Cc1ccc2nc(NC3=NCN(C(C)C)CN3)nc(C)c2c1 | 0.47
COC(=O)c1c(NC(=O)CCCC(=O)O)sc2c1CCC2 | 4.3*
O=C1N=C(N2CCOCC2)S/C1=C(/C=C(\CC(=O)c1ccccc1)c1ccccc1)c1ccccc1 | -1.6
Nc1ccc(Cl)cc1C(=O)NCc1cccs1 | 21*
CCOC(=O)C1=C(C)N=C2SCCC(=O)N2C1c1ccc(OC(C)=O)c(OC)c1 (configuration not stated) | 1.4
Nc1cc(=O)[nH]c(=O)n1-c1ccccc1 | -0.47
O=C(Nc1ccccc1)N(Cc1ccccc1)c1cccc2ccccc12 | -2.8
O=C(CCc1ccccc1)NNc1ccc(F)cc1F | -1.4
COc1cc2c(cc1OC)C(/C=C1\SC(C(=O)c3cccs3)=NN1c1ccc(C)cc1)=NCC2 | 0.72
COc1ccc(C2CC(=O)c3cnc(N4CC(C)CC(C)C4)nc3C2)cc1OC (configuration not stated) | 0.29
COc1ccc(N2C(=O)CC(c3ccccc3)C2=O)cc1 (configuration not stated) | 4.3*
Cc1cc(CSC(=N)N)c(C)cc1CSC(=N)N | -7.9
O=C(c1nn2c(c1Cl)NC(c1ccc(F)cc1)CC2C(F)(F)F)N1CCCCC1 (configuration not stated) | 8.8
CC(C)(C)NC(=O)Cn1c(=O)oc2ccc(Cl)cc21 | -1
Cc1cc(=O)[nH]c(SCCOc2ccc(C)c(C)c2)n1 | -1.3
Cn1c(=O)c2[nH]c(NCCc3ccccc3)nc2n(C)c1=O | 1
N/C(CC(=O)Nc1ccc(F)cc1F)=N\OS(=O)(=O)c1ccc(Cl)cc1 | 1
c1ccc(C(CCNc2ncnc3nc[nH]c23)c2ccccc2)cc1 | -0.18
Cn1c(=O)c2c(nc(N3CCCC3)n2Cc2ccc(Cl)c(Cl)c2)n(C)c1=O | 0.46
C=CCN1C(=O)C(O)(c2c[nH]c3ccccc23)c2cc(Br)ccc21 (configuration not stated) | 2
